aSyn 5UTR act: Activators via SNCA 5'UTR binding, MLPCN. alpha-synuclein 5'UTR reporter, activators screen. activity score, % (tested at 7.5 µM), hits read low. AID 1814. 300,000 compounds, 7.1% hits; in the data active = activity score below about -60%
* = called active by the depositor. Not all results are given here.

SMILES	aSyn 5UTR act
O=C(/C=C/Nc1ccc(F)cc1)c1ccc(Oc2ncccn2)cc1	-114.9*
O=C(Nc1ccc(N2CCCCC2)c(Cl)c1)c1cccnc1	-312.9*
COc1cccc(C2(O)CC(C(F)(F)F)=NN2C(=O)c2ccccn2)c1 (stereo not given)	-112.7*
O=C(CN(c1ccc(Cl)cc1)S(=O)(=O)c1ccc(Cl)c([N+](=O)[O-])c1)NCCc1ccccc1	105.8
COc1ccc(NC(=O)c2cccc(OC(F)F)c2)cc1Cl	-196.7*
CC(C)COC(=O)Nc1nnc(Cc2ccccc2)s1	-97.5*
Cc1ccc(C)c(/C=N/Nc2nc3ccccc3c(=O)n2O)c1	-85.4*
CCc1ccc(/C=C/c2c([N+](=O)[O-])c(=O)n(C)c(=O)n2C)cc1	-61.7*
COc1ccc(NC(=O)C2CCCN(c3ncccn3)C2)cc1 (stereo not given)	-74.8*
Cn1c(SCc2ccc(C(=O)Nc3nccs3)cc2)nnc1-c1ccccc1	-102.7*
Cc1ccc2[nH]c3c(=O)n(N)c(C)nc3c2c1	-69.6*
CN(C)/C=C1\C(=O)N(c2ccc(Cl)cc2)CS1(=O)=O	-126.2*
CCCc1ccc(OCc2nc(-c3ccc(NC(=O)c4cccs4)cc3)no2)cc1	-169.1*
O=C(Nc1ccccc1)Nc1cccc(C(F)(F)F)c1	-73.1*
NC(=O)C1CCN(c2ncnc3c(-c4ccccc4)nsc23)CC1	-112.5*
COC(=O)c1ccc(COC(=O)c2nn(C)c(=O)c3ccccc23)cc1	-64.3*
O=C(NCCc1ccccc1)c1c[nH]c2c(F)cccc2c1=O	-93.5*
COc1ccc(-c2ccc3oc(-c4ccsc4)cc3c2)cc1	-139.7*
O=C(Nc1csc(Cl)c1)c1ccccc1	-160.6*
N/C(=N\OC(=O)c1ccc(Cl)cc1[N+](=O)[O-])c1ccccn1	-165.1*
CN1C(=O)NC(c2ccc(O)cc2)C(C(=O)c2cccs2)C1(O)C(F)(F)F (stereo not given)	-100.2*
O=C1C2C3C=CC(C4CC34)C2C(=O)N1/N=C/c1ccc([N+](=O)[O-])s1 (stereo not given)	-84.9*
O=C(Nc1nnc(-c2ccccc2F)s1)c1cccnc1	-115.7*
O=C(c1cc(COc2c(F)cccc2F)on1)N1CCCCCC1	-98.8*
CSc1ccc2c(c1)C(N1CCN(C)CC1)Cc1ccc(F)cc1S2 (stereo not given)	57.5
SMILES	aSyn 5UTR act
c1ccc(C[n+]2csc3ccccc32)cc1	-71.5*
Cc1cnc(NC(=O)CC2CCCC2)s1	-130.7*
COCCNC(=O)CSc1nc2ccc(N3CCOCC3)cc2c(=O)n1Cc1ccc(OC)cc1	-79.9*
CC(C)(C)c1ccc(CSc2nc(N)cc(=O)[nH]2)cc1	-79.3*
Oc1[nH]c2ccccc2c1N=Nc1nncc2ccccc12	-62.2*
CCc1nc2cc3sc(CC)nc3cc2s1	-133.1*
O=C(Nc1cnc2ccccc2c1)c1ccncc1	-109.9*
Cc1ccc(/C(N)=N/OC(=O)C23CC4CC(CC(C4)C2)C3)cc1	-184.8*
Cc1ccccc1CSCC(=O)Nc1ccccc1F	-79.5*
COc1ccccc1C(=O)NNC(=O)c1cccc(Br)c1	-114.6*
c1ccc(-c2csc(-c3ccc(-c4csnn4)cc3)n2)cc1	-191.7*
O=c1c(C=NCCCO)c(-c2ccccc2)[nH]n1-c1nc2ccccc2s1	59.9
CC(=O)Nc1nc2ccccc2n1Cc1ccccc1C	66.6
Clc1ccc(-c2nsc(N3CCOCC3)n2)c(Cl)c1	-125.7*
CC1=CC(=C2C(=O)c3ccccc3C2=O)C=C(C)N1Cc1ccco1	-216.7*
O=C(Nc1cccn2ncnc12)c1ccccc1	-64.7*
Cc1ccc(N=Nc2cc(C)ccc2N)cc1	61.3
O=C(Nc1ncc([N+](=O)[O-])s1)c1ccc2c(c1)OCO2	102.6
O=C(Nc1ccc(F)cc1)c1nc(S(=O)(=O)Cc2ccccc2)ncc1Cl	66.6
Cc1ccccc1S(=O)(=O)Nc1nc2ccccc2nc1N1CCc2ccccc2C1	-108.3*
Cc1nc2sc(C(=O)OC(C)C)c(N)c2c(C)c1C	-189.9*
Nc1nc(CSC(=S)N2CCOCC2)nc(Nc2ccccc2)n1	-131.3*
Cc1ccc(Nc2n[nH]c(C)c2[N+](=O)[O-])cc1	-221.4*
Nc1c2c(=O)oc(-c3ccccc3)cc2nn1-c1ccccc1	-181.5*
COc1cccc(C(=O)Nc2ccc(NC(=O)c3ccco3)nc2)c1	-161.8*
SMILES	aSyn 5UTR act
COc1cc(OC)cc(C(=O)NCCOc2ccccc2)c1	-121.1*
CC1(C)CC(=O)c2c(O)cc(OCc3ccc(Br)cc3)cc2O1	-165.3*
N#Cc1ccc(N2Cc3ccccc3C2=NC(=O)c2cccnc2Cl)cc1	-106.5*
Cc1nc2ccccn2c1C(=O)N/N=C/c1ccc([N+](=O)[O-])o1	-81.4*
Cc1c(C(=O)NCCCN2CCOCC2)oc2c1C1(CCC2)SCCS1	-70.0*
CCNC(=O)c1cc2c(=O)n3cccc(C)c3nc2n(CCc2ccccc2)c1=N	-104.5*
CC(=O)Oc1ccc(Cl)cc1/C=C/c1cc(OC(C)=O)c2ccccc2n1	-137.7*
COc1ccc2nc(NC(=S)NC(=O)c3ccco3)sc2c1	-132.7*
O=C(CSc1nc2cc(Cl)ccc2o1)Nc1ccc(N2CCOCC2)cc1	-132.9*
CC(=O)c1ccc(Nc2ccc([N+](=O)[O-])c3nonc23)cc1	-104.3*
CCOC(=O)c1c(C)[nH]c(C2=NNC(=Nc3cccc(Cl)c3)SC2)c1C	-73.7*
CCN(CC)c1ccc(/C=N/n2nnnc2N)c(O)c1	-88.7*
Cc1cccc2cc(C#N)c(SCc3nnc(-c4ccccc4[N+](=O)[O-])o3)nc12	-87.2*
CC(C)Sc1nnc(NC(=O)c2ccco2)s1	-64.2*
O=C(O)c1cc(N/N=C/c2cccc3ccccc23)ccc1Cl	-131.3*
CCN1CCN(Cc2ccc(NC(=O)c3ccc(C)c(NC(=O)C(=O)c4c[nH]c5ccccc45)c3)cc2C(F)(F)F)CC1	111.6
Nc1ccccc1C#Cc1ccc([N+](=O)[O-])cc1	-261.6*
O=C(CN1CCCC1)Nc1ccc(-c2nc3cc(NC(=O)CN4CCCC4)ccc3o2)cc1	-118.5*
Cc1cc(NCCN2CCOCC2)n2ncc(-c3ccccc3)c2n1	-61.9*
O=c1oc(-c2ccccc2)cc(Cl)c1Cl	-197.6*
Cc1ccc(N2CCN(C(=O)c3ccccc3NC(=O)c3ccccc3C(=O)O)CC2)cc1	-99.5*
O=C(Nc1ccc(-c2csc(Nc3ccccc3)n2)cc1)c1ccccc1	-86.9*
Cc1cc(Cl)ccc1NC(=O)c1ccc2c(c1)OCO2	-230.6*
N#Cc1cn(-c2ccccc2)nc1C(=O)c1ccccc1	-192.0*
CCOC(=O)c1sc(NC(=O)C2CCC2)cc1C	-110.0*
SMILES	aSyn 5UTR act
CCSc1nnc(NC(=O)/C=C/c2ccco2)s1	-320.5*
N#Cc1cc2ccc(N3CCOCC3)cc2cc1C#N	-72.6*
Cc1ccc(Cn2ccc(NC(=O)c3nn(C)cc3Cl)n2)cc1	-112.4*
OCCN(Cc1ccccc1)CC(O)COc1ccc(-c2ccccc2)cc1 (stereo not given)	-96.5*
O=C(Nc1ccc2c(c1)OCCO2)C(=S)NCc1ccccc1	-96.3*
CCC(=O)Nc1cccc(NC(=S)NC(=O)c2cccs2)c1	-161.1*

High-throughput results: PubChem BioAssay, Broad Institute
